Measurements from PubChem BioAssay.
Activity calls are given as the source filed them.

What was measured:
[1] = system: Plasmodium falciparum Sir2 (PF13_0152, Sir2A); assay: pfSir2 binders on small-molecule microarrays, primary screen, biochemical, small-molecule microarray, 635 nm fluorescence (AID 1098); conditions: small-molecule microarray binding, fluorescence 635 nm; higher = more signal;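 further: score merges spot fluorescence intensity with its signal-to-noise ratio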
[2] = small-molecule microarray binders of probe aDKK1, primary screen, biochemical, biotinylated probe, 635/667 nm fluorescence (AID 1099); conditions: higher = more signal;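 further: score merges 667nm spot fluorescence with signal to noise across triplicate slides; reference of the scale not given here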
[3] = small-molecule microarray binders of probe aCHRDL2, primary screen, biochemical, biotinylated probe, 635/667 nm fluorescence (AID 1100); conditions: higher = more signal
[4] = splicing luciferase reporter signal modulators, primary screen, spliceosome inhibition project, cell-based, HEK293, splice +/- reporter (AID 1101); conditions: luminescence, 24 h, higher = more signal, called active from +8 up or from −8 down;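 further: HEK293 cells carrying a splicing-competent luciferase reporter gene; test concentration not given here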
[5] = target: Fibroblast growth factor 10 (Homo sapiens) (UniProt O15520); assay: FGF10 binders on small-molecule microarrays, primary screen, biochemical, small-molecule microarray, 635 nm fluorescence (AID 1102); conditions: FGF10 binding, fluorescence 635 nm, higher = more signal
[6] = system: glycogen synthase kinase-3 (GSK3A per assay name; protocol says GSK3B); assay: GSK3 binders on small-molecule microarrays, primary screen, biochemical, small-molecule microarray, 635 nm fluorescence, GSK3A (AID 1103); conditions: small-molecule microarray binding, fluorescence 635 nm; higher = more signal; further: the record names both GSK3A and GSK3B
[7] = target: Epidermal growth factor receptor (Homo sapiens) (UniProt P00533); assay: EGFR binders on small-molecule microarrays, primary screen, biochemical, small-molecule microarray, 635 nm fluorescence (AID 1104); conditions: EGFR binding, higher = more signal;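 further: score merges 667 nm emission intensity with spot signal to noise over triplicate slides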
[8] = target: Follistatin-related protein 3 (Homo sapiens) (UniProt O95633); assay: FSTL3 binders on small-molecule microarrays, primary screen, biochemical, small-molecule microarray, 635 nm fluorescence (AID 1105); conditions: FSTL3 binding, higher = more signal;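 further: score merges emission near 667 nm and signal to noise per printed spot across three slides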
[9] = target: Dickkopf-related protein 1 (Homo sapiens) (UniProt O94907); assay: DKK1 binders on small-molecule microarrays, primary screen, biochemical, small-molecule microarray, 635 nm fluorescence scan (AID 1106); conditions: DKK1 binding, higher = more signal;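 further: score merges emission near 667 nm with signal to noise over three replicate slides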
[10] = system: Inhibin beta A chain (activin A); assay: INHBA (activin A) binders on microarrays, primary screen, biochemical, small-molecule microarray, 635 nm fluorescence scan (AID 1107); conditions: small-molecule microarray binding, higher = more signal;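 further: mouse activin A protein probed at 4.33 µg/mL on printed slides; score merges bound-protein fluorescence near 667 nm with spot signal-to-noise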

Chain of Dickkopf-related protein 1 (Homo sapiens) (O94907 whole entry, looked up): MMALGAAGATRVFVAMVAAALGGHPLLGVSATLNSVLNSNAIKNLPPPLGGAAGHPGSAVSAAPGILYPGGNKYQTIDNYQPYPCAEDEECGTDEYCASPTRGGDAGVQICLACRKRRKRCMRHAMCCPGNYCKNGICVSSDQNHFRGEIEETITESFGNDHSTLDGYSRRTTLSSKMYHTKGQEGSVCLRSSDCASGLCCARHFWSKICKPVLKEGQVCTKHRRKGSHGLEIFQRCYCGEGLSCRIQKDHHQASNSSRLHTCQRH
Chain of Epidermal growth factor receptor (Homo sapiens) (P00533 whole entry, looked up): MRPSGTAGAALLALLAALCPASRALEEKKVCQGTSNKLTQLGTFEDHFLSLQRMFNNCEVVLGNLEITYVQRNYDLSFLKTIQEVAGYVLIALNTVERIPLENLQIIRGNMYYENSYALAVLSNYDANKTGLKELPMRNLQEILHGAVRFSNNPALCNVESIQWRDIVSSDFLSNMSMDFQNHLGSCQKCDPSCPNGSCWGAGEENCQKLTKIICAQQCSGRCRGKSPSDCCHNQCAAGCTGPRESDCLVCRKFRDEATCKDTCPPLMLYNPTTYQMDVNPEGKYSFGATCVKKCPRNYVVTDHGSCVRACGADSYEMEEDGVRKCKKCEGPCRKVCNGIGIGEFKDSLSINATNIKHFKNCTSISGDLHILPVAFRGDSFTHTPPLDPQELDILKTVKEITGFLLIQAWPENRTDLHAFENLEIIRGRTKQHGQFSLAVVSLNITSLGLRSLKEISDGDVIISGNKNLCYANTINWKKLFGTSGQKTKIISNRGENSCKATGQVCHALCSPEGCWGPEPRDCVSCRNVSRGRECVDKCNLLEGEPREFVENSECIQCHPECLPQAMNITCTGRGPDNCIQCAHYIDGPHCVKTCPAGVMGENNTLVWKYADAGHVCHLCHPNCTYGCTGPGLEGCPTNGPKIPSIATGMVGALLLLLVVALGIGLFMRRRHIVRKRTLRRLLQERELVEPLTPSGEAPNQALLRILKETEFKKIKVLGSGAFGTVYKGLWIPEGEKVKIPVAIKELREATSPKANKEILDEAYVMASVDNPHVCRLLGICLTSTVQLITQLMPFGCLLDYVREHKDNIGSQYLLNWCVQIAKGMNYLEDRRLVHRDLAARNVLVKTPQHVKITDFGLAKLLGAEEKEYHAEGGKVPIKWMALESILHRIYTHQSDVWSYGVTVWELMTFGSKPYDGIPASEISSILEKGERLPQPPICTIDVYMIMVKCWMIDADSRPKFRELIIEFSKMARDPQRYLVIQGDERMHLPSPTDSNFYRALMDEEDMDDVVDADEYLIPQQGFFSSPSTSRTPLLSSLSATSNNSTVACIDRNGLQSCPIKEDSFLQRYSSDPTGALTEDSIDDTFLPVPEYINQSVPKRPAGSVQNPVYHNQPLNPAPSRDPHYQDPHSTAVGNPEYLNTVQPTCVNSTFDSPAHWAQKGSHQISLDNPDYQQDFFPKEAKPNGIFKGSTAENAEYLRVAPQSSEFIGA
Chain of Follistatin-related protein 3 (Homo sapiens) (O95633 whole entry, looked up): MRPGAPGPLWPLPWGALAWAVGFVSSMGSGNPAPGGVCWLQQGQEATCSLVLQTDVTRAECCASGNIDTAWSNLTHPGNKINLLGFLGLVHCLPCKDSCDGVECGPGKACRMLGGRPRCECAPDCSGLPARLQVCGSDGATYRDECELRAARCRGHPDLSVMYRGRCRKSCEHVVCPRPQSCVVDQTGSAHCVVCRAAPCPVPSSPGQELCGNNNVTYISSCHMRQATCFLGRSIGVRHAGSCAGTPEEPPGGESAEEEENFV
Chain of Fibroblast growth factor 10 (Homo sapiens) (O15520 whole entry, looked up): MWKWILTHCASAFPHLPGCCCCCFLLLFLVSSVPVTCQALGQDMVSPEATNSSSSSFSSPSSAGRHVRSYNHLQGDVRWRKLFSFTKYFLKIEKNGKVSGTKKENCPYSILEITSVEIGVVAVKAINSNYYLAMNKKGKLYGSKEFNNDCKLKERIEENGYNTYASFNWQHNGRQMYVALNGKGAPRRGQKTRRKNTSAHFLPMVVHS

| Structure (SMILES) | composite z-score [1] | composite z-score [2] | composite z-score [3] | z-score [4] | composite z-score [5] | composite z-score [6] | composite z-score [7] | composite z-score [8] | composite z-score [9] | composite z-score [10] |
| --- | --- | --- | --- | --- | --- | --- | --- | --- | --- | --- |
| COCC(=C=CC[C@H](O)c1ccccc1OCCO)C[C@H](O)c1cc(Cl)cc(Cl)c1O | 0.588 | -0.141 | -0.0448 | -0.705 (inactive) | 1.62 | 0.702 | -0.0335 | 0.897 | -0.0154 | 0.282 |
| COCCOC(=O)N1C(=O)[C@@]2(c3cc(C#CC4=CCCCC4)ccc31)[C@H](c1ccc(O)cc1)N1[C@H](c3ccccc3)[C@H](c3ccccc3)OC(=O)[C@H]1[C@@H]2C(N)=O | 1.03 | -0.327 | -0.624 | -1.03 (inactive) | 1.17 | 1.12 | 0.584 | 1.16 | 0.639 | 0.155 |
| [N-]=[N+]=Nc1ccccc1C[C@]1(C(=O)NCC(O)CO)N=C(c2ccc(OCCCO)cc2)O[C@H]1c1ccccc1N=[N+]=[N-] (stereo not given in full) | 0.535 | 0.963 | 0.704 | -1.19 (inactive) | -0.255 | -0.517 | -0.363 | -0.736 | -1.12 | 1.01 |
| CCOc1cc(C(O)C2C=CC3C(=O)N(c4ccccc4)C(=O)C3N2Nc2ccccc2)ccc1O (stereo not given) | 0.716 | -0.0126 | 0.834 | 0.608 (inactive) | 0.671 | 0.0622 | -0.114 | 0.128 | -0.832 | 0.829 |
| CN1C(=O)C2C=CC(C(O)c3ccc(-c4ccccc4)s3)N(N(c3ccccc3)c3ccccc3)C2C1=O (stereo not given) | 0.61 | 0.818 | 0.798 | 0.214 (inactive) | 0.186 | 0.724 | -0.0198 | 0.338 | 0.0129 | 1.18 |
| C=CCOC(=O)[C@H]1[C@@H]2C(=O)O[C@@H](c3ccccc3)[C@@H](c3ccccc3)N2[C@@H](c2ccc(OCCOC(=O)[C@H]3C[C@H]4C(=O)N[C@@H](CC(C)C)C(=O)N4[C@H]3c3ccc(O)cc3)cc2)[C@]12C(=O)Nc1ccc(I)cc12 | 1.5 | -0.271 | -0.3 | -0.281 (inactive) | 1.4 | 1.3 | 0.748 | 1.15 | 1.23 | 0.12 |
| CC(C)[C@@H](CO)NC(=O)[C@H]1[C@@H](c2ccccc2)N(c2ccccc2)O[C@@H]1C | 0.008 | -0.343 | -0.343 | -0.18 (inactive) | -0.123 | -0.418 | -0.0881 | -0.218 | 0.227 | 0.197 |
| C=CCOC(=O)[C@@H]1[C@H]2C(=O)O[C@H](c3ccccc3)[C@H](c3ccccc3)N2[C@H](c2ccc(OCCOC(=O)[C@@H]3C[C@@H]4C(=O)N[C@@H](CCCCN(C)C)C(=O)N4[C@@H]3c3ccc(O)cc3)cc2)[C@@]12C(=O)Nc1ccc(I)cc12 | 1.14 | -0.0242 | 0.0749 | -0.0143 (inactive) | 0.767 | 1.13 | 1.01 | 1.04 | 1.11 | 0.347 |
